BAZ2B inh = inhibitors of human BAZ2B bromodomain; Q9UIF8; AlphaScreen BAZ2B-H3K14Ac peptide displacement; Potency, µM (highest dose often 114 µM), most hits filed as inhibitors; hit rate 4.4% among 360,000; AID 504333; further: nearly all actives have a fitted effect of over 60% in size
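Multi-concentration screen (max 110 uM) measuring displacement of acetylated histone H3 peptide from BAZ2B by AlphaScreen, using 50 nM protein, 50 nM peptide and 10 ug/mL streptavidin donor plus Ni-chelate acceptor beads.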
JMJD2A Tudor = blocks the human JMJD2A Tudor domain; O75164; AlphaScreen JMJD2A-Tudor / H3K4me3 peptide binding; Potency, µM (doses to about 114 µM), usual class: inhibitors; hit rate 4.4% among 390,000; AID 504339; further: nearly all actives have a fitted effect of over 50% in size
G9a block = G9a (human) methyltransferase inhibition | G9a H3K9 monomethylation, AlphaScreen, 2 h | Potency, µM (highest dose often 102 µM), hits mostly inhibitors | hit rate 8.8% among 350,000 | AID 504332; further: nearly all actives have a fitted effect of over 75% in size
Target sequence (Q96KQ7 913-1193 limits assumed): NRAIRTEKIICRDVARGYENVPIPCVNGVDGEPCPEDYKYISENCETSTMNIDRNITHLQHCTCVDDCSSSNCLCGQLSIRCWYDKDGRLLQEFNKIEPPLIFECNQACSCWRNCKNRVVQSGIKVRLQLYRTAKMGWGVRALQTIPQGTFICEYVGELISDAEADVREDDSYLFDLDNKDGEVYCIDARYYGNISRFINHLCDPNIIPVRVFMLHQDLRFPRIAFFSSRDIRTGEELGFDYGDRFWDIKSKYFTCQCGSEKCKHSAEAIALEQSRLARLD
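Chemiluminescent proximity detection of H3K9 monomethylation, read after 10 min bead incubation in the dark. Reaction: 20 nM G9a, 500 nM biotin-H3K9 peptide, 20 uM SAM cofactor, 2 h, room temperature, following 15 min enzyme-compound preincubation.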
PI5P4Ka inh = PI5P4K alpha (human) kinase inhibition. P48426. PI5P4Kalpha enzyme, ADP-Glo luminescence, 60 min; stronger effect = lower value. max response, %. hit rate 1.2% among 330,000. AID 652105; active means max response of -50% or lower; inconclusive means between -30% and -50%; inactive means -30% or higher; further: value at the top dose of about 77 µM
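Controls without substrate or without enzyme flank wells where PI5P4Kalpha converts substrate using 5 microM ATP (final). Incubation lasts 60 minutes at room temperature; ADP formed is read by ADP-Glo luminescence.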
L3MBTL1 block = inhibitors of human L3MBTL1. Q9Y468. AlphaScreen L3MBTL1–H3K9me1 peptide binding. Potency, µM (top dose mostly 57.1 µM), most hits filed as inhibitors. hit rate 0.66% among 230,000. AID 485360; further: nearly all actives have a fitted effect of over 60% in size
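Read-out is AlphaScreen signal from streptavidin donor and nickel chelate acceptor beads (10 ug/mL final each) bridging L3MBTL1 (50 nM) and biotinylated K9-monomethylated H3(1-15) peptide (75 nM), after 30 min compound exposure at room temperature.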
HP1b binding inh = blocks HP1-beta chromodomain binding to methylated histone tails; AlphaScreen HP1-beta / biotin-H3K9me3 peptide binding; AID 540317; Potency, µM (doses to about 114 µM), actives largely listed as inhibitors; hit rate 0.56% among 390,000; further: nearly all actives have a fitted effect of over 70% in size
Target sequence (P83916 whole entry, looked up): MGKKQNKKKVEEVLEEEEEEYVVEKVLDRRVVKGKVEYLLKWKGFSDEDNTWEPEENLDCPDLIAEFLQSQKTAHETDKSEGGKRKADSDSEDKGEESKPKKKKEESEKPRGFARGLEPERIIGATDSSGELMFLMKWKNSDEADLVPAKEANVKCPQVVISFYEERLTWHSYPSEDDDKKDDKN
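AlphaScreen: HP1-beta (50 nM) preformed 30 min with biotin-H3(1-18)K9me3 peptide (50 nM) in PBS pH 7.4, 0.01% Tween-20. Compound added for 30 min at RT, then streptavidin donor/nickel chelate acceptor beads (10 ug/mL) for 30 min.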
Numbers stand for hits; . = inactive; ? = inconclusive; / = no result given; [ ] = dose if it differs, or a comment. Most compounds without a hit are left out; they make up all but 11% or so of the library. Unless noted, the call rests on the fitted dose curve; in most records, active means well fitted inhibition curve with a large enough effect; inconclusive means small, poorly fitted or top-dose-only effect; inactive means no such curve, though single readings can be large or run the other way.

SMILES | BAZ2B inh | JMJD2A Tudor | G9a block | PI5P4Ka inh | L3MBTL1 block | HP1b binding inh
Cc1[nH]n(-c2ccccc2)c(=S)c1C=NCCCN=Cc1c(C)[nH]n(-c2ccccc2)c1=S | ? | 2µM | 1.8µM | -76 | . | 14µM
O=C(Nc1ccccc1Br)c1ccc(N2CCCC2=O)cc1 | . | . | .[0.501 µM] | . | . | .
COc1ccc(N=C2C(=Nc3ccc(OC)cc3)N(c3ccc(OC)cc3)C(=S)N2C)cc1 | 2.82µM | 8.91µM | 5.01µM | / | / | 7.08µM
CC(=O)c1cccc(NC(=O)c2sc(-n3nc(C)c(CCC(C)C)c3C)nc2C)c1 | . | . | . | / | / | .
Cc1nn(CC(=O)NCc2ccccc2Br)c(=O)c2cc3occc3n12 | . | . | . | / | / | .
O=c1c2sc3ccccc3c2[nH]c(=S)n1CCN1CCOCC1 | . | ? | 3.5µM | . | / | .
Cc1cn2c(=O)cc(COC(=O)c3cccc(NC(=O)COc4ccccc4)c3)nc2s1 | . | . | .[12.7 µM] | / | / | .
COc1ccc(CCNCC(=O)Nc2ccc(C(=O)N3CCCCC3)cc2)cc1 | 40µM | 1.4µM | 8.9µM | . | / | ?
CCCNC(=O)OC[C@H]1O[C@H](CCO/N=C/c2ccc(C(=O)N3[C@H](c4ccc(C)cc4)[C@@H](C)CC[C@H]3C(=O)OC)cc2)C=C[C@@H]1Oc1ccc(OC)cc1 | . | / | 71µM | / | . | /
CC(=O)N1CCc2cc(S(=O)(=O)Nc3ccc(C)c(C)c3)ccc21 | / | . | / | / | / | /
CC(=O)/C(=N\Nc1ccccc1)Sc1nncn1C | ? | 20µM | 4µM | . | . | .
O=C(Nc1ccccc1)c1nc2ccccc2s1 | . | . | . | . | . | .
O=C(O)CSc1nnc2n(-c3ccccc3)c(=O)c3ccccc3n12 | . | . | . | . | / | .
O=C(/C=C/c1ccc(O)c(O)c1)OC(Cc1ccc(O)c(O)c1)C(=O)O (stereo not drawn) | 39.8µM | 12.6µM | 3.55µM | . | / | ?
CCc1cc2c(N3CCCCC3)ncnc2s1 | . | . | 50µM | . | . | .
Cc1ccc(C(=O)c2cn(Cc3ccccc3)c3nc(C)ccc3c2=O)cc1 | . | . | . | / | / | .
O=C(CCC(=O)N1CCN(c2ccc(O)cc2)CC1)c1cccs1 | . | . | 13µM | . | ? | .
O=C1Nc2cccnc2Sc2ccccc21 | . | . | 28µM | / | . | .
Cc1ccc(S(=O)(=O)N2CCC(c3nnc(-c4cccc(C)c4)o3)CC2)cc1 | . | . | 3.5µM | / | / | .
COc1ccc2c(CNCc3ccccc3OC)c(C(=O)O)n(Cc3ccc(F)cc3Cl)c2c1 | . | . | . | / | / | .
Cc1[nH]n(-c2ccccc2)c(=O)c1C=NCC1CCCO1 (stereo not drawn) | . | . | . | . | . | .
CCN(CCCNC(=O)CN1N=C(c2ccccc2)CCC1=O)c1ccccc1 | . | ? | 11µM | / | / | .
Cn1cccc1Cc1nnc(SCC(=O)N2CCOCC2)n1-c1ccc(F)cc1 | . | . | ? | . | . | .
C=CCn1c(=O)c2ccccc2n2c(SCC(=O)O)nnc12 | . | . | . | . | / | .
CNC(=O)/C(C#N)=C/c1c(N(Cc2ccccc2)Cc2ccccc2)nc2c(C)cccn2c1=O | ? | ? | 79.4µM | . | . | .
SMILES | BAZ2B inh | JMJD2A Tudor | G9a block | PI5P4Ka inh | L3MBTL1 block | HP1b binding inh
CCC(Oc1ccccc1-c1nnc(-c2ccccc2)o1)C(=O)Nc1ccc(C(C)=O)cc1 (stereo not drawn) | ? | . | . | / | / | .
CCOC(=O)c1cccc(NC(=O)CN2C(=O)c3ccccc3Sc3ncccc32)c1 | . | . | . | / | / | .
Cc1ccc(NCc2ccncc2)c(Br)c1 | 22µM | 1.6µM | / | . | ? | 28µM
COc1ccccc1C(=O)Nc1cccc(OCc2cc(=O)n3c4c(sc3n2)CCCC4)c1 | . | . | . | / | / | .
Cc1ccc2c(c1)NC(=O)C(CC(=O)NCCCN1CCN(c3cc(Cl)ccc3C)CC1)O2 (stereo not drawn) | . | . | 45µM | . | . | .
Cc1ccc(S(=O)(=O)/N=C2/NC(=O)/C(=C/c3cc([N+](=O)[O-])ccc3O)S2)cc1 | . | . | 11.2µM | . | / | .
C/C=C\C=C/C(=O)Nc1cccc(C2=NOC3(C2)C[C@@H](C(N)=O)N(C(=O)CCCCC)C3)c1 (stereo partly drawn) | . | 79.4µM | .[12.7 µM] | -66.6 | / | ?
O=c1c2c(-c3cccs3)csc2[nH]c(=S)n1-c1ccccc1 | . | . | 39.8µM | ? | . | .
O=c1[nH]c(NNC(=S)NCc2ccccc2)nc2c1C1(CCCCC1)Cc1ccccc1-2 | ? | ? | 20µM | . | . | ?
CN(C)C(=O)c1ccc(-c2cc[nH]c(=O)c2N)cc1 | / | . | / | / | / | /
CC(C)(C)C1CCc2c(sc(NC(=O)CSc3ncn[nH]3)c2C#N)C1 (stereo not drawn) | . | . | 25.1µM | / | . | .
O=S(=O)(NCCc1ccccc1)c1ccc(N2CCCCS2(=O)=O)cc1 | . | . | . | / | / | .
CCOC(=O)c1cnc2c(cnn2CC)c1NN=C(C)C | / | / | 29.9µM | / | / | /
COc1ccc(C(=O)NCC(c2cccnc2)N2CCN(c3ccc(F)cc3)CC2)cc1 (stereo not drawn) | ? | . | . | / | / | .
CC(=O)N1CCc2cc(S(=O)(=O)NC(CC(C)C)C(=O)NCCc3ccccc3)ccc21 (stereo not drawn) | / | . | . | / | / | .
CC1=CC(=NOS(=O)(=O)c2ccc(C)cc2)CC(C)(C)C1 | / | / | / | . | / | /
CCCOc1ccc(N2C(=O)CC(NCCc3ccc(S(N)(=O)=O)cc3)C2=O)cc1 (stereo not drawn) | . | . | 35µM | / | / | .
CCOc1cc(CNC(=O)c2ccc3c(c2)nc2n3CCCCC2)ccc1OC | . | . | . | / | / | .
O=C1NC(=S)S/C1=C\c1coc2ccc(O)cc2c1=O | ? | .[11.4 µM] | 44.7µM | -100.0 | . | .
COc1ccccc1CNC(=O)CN(C)c1nn2c(=O)cc(C)nc2s1 | . | . | . | / | / | .
CCOC(=O)c1ccc(-n2c(C)ccc2C)cc1 | . | . | . | . | . | .
Cc1ccc(-c2cc(-c3ccccc3[N+](=O)[O-])[nH]n2)c(O)c1 | ? | ? | .[0.501 µM] | / | . | .
O=C(CSc1nc2ccccc2[nH]1)NCC1CCCO1 (stereo not drawn) | . | . | 31.6µM | . | . | .
COc1ccc(C(=O)C[n+]2cccc(C)c2)cc1 | . | . | 70.8µM | . | . | .
Cc1ccc(N2CCN(C(=S)Nc3ccccc3)CC2)cc1 | . | . | . | . | / | .
CN(C)C(=O)c1cccc(-c2cnc3c(NC=O)cc(-c4ccccc4Cl)cn23)c1 | / | / | / | -65 | / | /
CCNC(=S)NNC(=O)c1cc(-c2cccnc2)nc2ccccc12 | . | . | 45µM | . | / | .
CN(Cc1ccccc1)C(=O)c1cc2c(s1)-c1ccc(Cl)cc1SC2 | . | . | . | / | / | .
COc1ccccc1/C=C/C=N/n1c(-c2ccc(C)cc2)n[nH]c1=S | . | . | ? | . | . | .
